The results in this text go back to paper PMC5540273 (PLoS ONE, 2017).
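Also: kd values determined as follow-up on hits from a single-replicate KINOMEscan panel screen.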

The term Kd denotes the concentration at which binding is half-saturated. Low values mean higher affinity, high ones lower affinity. In the test with CDKL3, `Cn1cncc1C(=O)NC1CCN(c2ccnc(Nc3ccc(F)cc3)n2)C1` (centres unmarked) [GSK1379717] returned an equilibrium dissociation constant (Kd) greater than 10000 nM.

Take `CS(=O)(=O)CCNCc1nc(-c2ccc3ncnc(Nc4ccc5c(cnn5Cc5ccccc5)c4)c3c2)cs1.Cl.Cl` [GW569716]: in the test with CDKL3, the Kd is greater than 10000 nM.

Molecule `COc1ccc(Nc2nccc(N3CCC(NC(=O)C(C)c4ccc(Cl)cc4)CC3)n2)cc1` (centres unmarked) [GSK1379812] came in with a Kd in the test on CDKL5 greater than 10000 nM. In the test with CDKL5, `O=C(Nc1n[nH]c2nc(-c3ccco3)c(Br)cc12)C1CCN(Cc2ccccc2)C1.O=C(O)[C@H](O)[C@@H](O)C(=O)O` (centres unmarked) [SB-742034] returned an equilibrium dissociation constant (Kd) of 1100 nM. The molecule `Cc1ccc(NC(=O)Nc2ccc(Cl)c(C(F)(F)F)c2)cc1-c1ccc(C(=O)Nc2ccncc2)cc1` [GSK1398470] returned a Kd in the test with CIT of 380 nM.
